# Screening data as filed in PubChem.
# TbREL1 primary: TbREL1 RNA ligase inhibitors, primary screen, biochemical, FRET fluorescence | RNA-editing ligase 1, mitochondrial (Trypanosoma brucei brucei), P86926 | TbREL1 RNA ligation | inhibition, % at 9.66 µM | 89,000 compounds, 0.49% hits | AID 1117264, 2014;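 active means inhibition above the mean inhibition across all screened compounds plus 3 SD, cut at about 11% in these data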;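 further: 0% = plate median of test wells and 100% = NSC42067 control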
# Target sequence (P86926 whole entry, looked up): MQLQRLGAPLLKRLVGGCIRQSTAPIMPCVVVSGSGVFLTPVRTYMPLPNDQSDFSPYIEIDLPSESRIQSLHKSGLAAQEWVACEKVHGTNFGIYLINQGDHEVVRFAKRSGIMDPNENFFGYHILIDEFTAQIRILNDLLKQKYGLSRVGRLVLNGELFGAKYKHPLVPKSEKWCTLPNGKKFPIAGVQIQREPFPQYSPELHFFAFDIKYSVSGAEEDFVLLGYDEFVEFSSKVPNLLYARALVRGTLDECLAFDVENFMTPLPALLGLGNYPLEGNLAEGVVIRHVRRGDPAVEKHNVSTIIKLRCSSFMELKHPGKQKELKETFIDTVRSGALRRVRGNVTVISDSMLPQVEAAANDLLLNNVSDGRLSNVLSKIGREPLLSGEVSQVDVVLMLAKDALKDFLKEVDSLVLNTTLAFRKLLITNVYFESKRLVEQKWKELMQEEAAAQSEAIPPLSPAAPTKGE
# TbREL1 confirm: TbREL1 RNA ligase inhibitors, confirmation, biochemical, FRET fluorescence, triplicate; shares compounds with TbREL1 primary; TbREL1 RNA ligation; inhibition, % at 9.66 µM; 390 compounds, 37% hits; AID 1117282, 2014;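 active means mean inhibition across replicates above a set limit taken from the earlier primary screen, cut at about 11% in these data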;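 further: 0% = REL1 with substrate and DMSO and 100% = REL1 plus control inhibitor NSC42067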
# An asterisk follows results filed as active. Many of the other results were omitted from the sample, so hits are more common in it than they were.
SMILES,TbREL1 primary,others
CC(=O)Nc1ccc(S(=O)(=O)N2CCN(c3ccc(C(C)=O)cc3)CC2)cc1,5,
COc1cccc(=O)c2c(C)n(-c3ccc(C(=O)O)cc3)c(C)c12,23*,TbREL1 confirm=12*
CCC[C@H]1[C@@H](OC(=O)NCc2ccc(C)cc2)CC[C@@]23CCCN2C(=O)CCC[C@@H]13,-3,
COc1cccc(NC(=O)CSCC(=O)Nc2ccccc2)c1,-1,
Cc1cc(C)n(CCC(=O)N/N=C/c2ccccc2O)n1,1,
O=C(NCCc1c[nH]c2ccccc12)OCc1cn(Cc2cc(F)ccc2F)nn1,-6,
c1nc(NCC2CCCOC2)c2cc(-c3ccc4c(c3)OCO4)ccc2n1 (stereo not drawn),0,
Cc1cccc(-c2nnc(SCC(=O)Nc3ccc(-c4nc5ccc(C)cc5s4)cc3)n2Cc2ccco2)c1,-3,
Cc1nc2ccc(NS(=O)(=O)c3ccc(F)cc3F)cc2s1,2,
O=C(CCN1C(=O)S/C(=C/c2ccccc2)C1=O)Nc1ccc(O)c(C(=O)O)c1,14*,TbREL1 confirm=15*
CCCCCn1c(=N)n(CC(O)COc2ccccc2OC)c2ccccc21 (stereo not drawn),11*,TbREL1 confirm=10
CCn1c(SCC(=O)NN=Cc2c[nH]c3ccccc23)nc2ccccc21,-1,
CCOc1ccccc1NC(=O)c1cc2c(C)nn(-c3ccccc3)c2s1,7,
O=C(Nc1nnc(-c2ccc(Cl)cc2)o1)NC1CCCCC1,-1,
NC1=NS(=O)(=O)Nc2ccccc21,-3,
Cc1ccc(-c2nnc(SCC(=O)Nc3ccc(Oc4ccccc4)cc3)n2-c2ccc(Cl)cc2)cc1,10,
CC1=NN(c2ccccc2)C(=O)/C1=C/N(C)C,12*,TbREL1 confirm=6
CCCC[C@H](C(=O)N(C)c1cccc(OC)c1)[C@@H](O)c1ccc(C(C)=O)cc1,2,
COCCN=C1N[C@@H](c2ccc(Br)cc2)C(C(=O)OC)=C(C)N1Cc1ccccc1,5,
CC(=O)c1ccc(N2CCN(S(=O)(=O)c3ccc4c(c3)C(Cl)(Cl)C(=O)N4)CC2)cc1,11*,
CCOc1cc(/C=N/Nc2nncc(-c3ccccc3)n2)ccc1O,0,
COc1ccccc1N(Cc1ccccc1)S(=O)(=O)c1cccc(C(=O)NC2CC(C)(C)NC(C)(C)C2)c1,11*,TbREL1 confirm=14*
COc1ccc(-c2nnc(SCC(=O)NN=Cc3c(O)ccc4ccccc34)n2-c2ccc(OC)cc2)cc1,1,
O=C(C[n+]1cc2ccccc2c2ccccc21)c1ccccc1,13*,TbREL1 confirm=9
N#CCSc1nccc(/C=C/c2ccccc2)n1,12*,TbREL1 confirm=2
SMILES,TbREL1 primary,others
Cc1onc(-c2ccccc2)c1C(=O)NC(C)C,-1,
O=C1Cc2cc(S(=O)(=O)N3CCN(c4ccc(C(=O)O)cc4)CC3)ccc2N1,4,
C=CCNC(=O)CN(C(=O)Cc1cccc(OC(F)(F)F)c1)c1cccc(Br)c1,-1,
CN1[C@H](Cc2ccccc2)COc2cccc(F)c2S1(=O)=O,2,
Cc1nc2ccc(S(=O)(=O)NCC(=O)N(C)Cc3ccccc3F)cc2s1,1,
O=C(NCC(c1ccccc1)c1ccccc1)[C@H](Cc1c[nH]c2ccccc12)NC1(C(=O)NC2CCCCC2)CCC1,-5,
COC(=O)[C@]12C[C@H](CC(=O)N3CCCCC3)C(=O)N(Cc3ccco3)C1=C[C@H](C1CCCC1)O[C@@H]2C,-3,
COc1ccc(Cl)cc1N(CC(=O)N1CCCC1)S(=O)(=O)c1ccc(C)cc1,12*,TbREL1 confirm=4
COC(=O)C1=C(C)N(Cc2ccc(C(F)(F)F)cc2)C(=NCc2ccccc2C(F)(F)F)NC1c1ccc(Cl)cc1 (stereo not drawn),11*,TbREL1 confirm=16*
COc1cc(/C=N/NC(=O)c2cc(-c3ccco3)nc3ccccc23)cc(OC)c1O,-3,
C#CCN1CC(N(C)CCOC(=O)c2ccc(C(C)(C)C)cc2)CS1(=O)=O (stereo not drawn),-1,
COC(=O)C1=C(C)N(Cc2cccc(C(F)(F)F)c2)C(=NCC2CC2)NC1c1ccccc1C(F)(F)F (stereo not drawn),15*,TbREL1 confirm=15*
CC(C)[C@@H]1C(=O)N[C@H](Cc2cn(S(=O)(=O)c3ccccc3)c3ccccc23)C(=O)N1C,-1,
COc1ccc(Nc2nc(NCc3ccco3)nc(N)c2[N+](=O)[O-])cc1,0,
O=C(Cn1cnc2c(OCc3ccccc3)ncnc21)NCCN1CCOCC1,0,
Cc1ccccc1N(C)C(=O)Cn1nnc(-c2ccccc2F)n1,1,
O=C(CSc1nnc(NC(=O)c2ccco2)s1)Nc1ccc(F)cc1,4,
O=c1c2c(-c3ccco3)csc2nc(SCc2cn3cccnc3n2)n1-c1ccccc1,23*,TbREL1 confirm=0
C#CCOCCOCCOCCNc1nc(N2CCN(C(=O)[C@H]([C@@H](C)CC)n3cc(CCCCN)nn3)CC2)nc(N2CCN(C(=O)[C@H]([C@@H](C)CC)n3cc(CCCN=C(N)N)nn3)CC2)n1,11,
CCCCCCCCN1C(=O)[C@@H](CC(=O)NCc2cccc(C(F)(F)F)c2)C[C@@]2(C(=O)OC)C1=C[C@H](COCc1ccccc1)O[C@@H]2C,-3,
CC(=O)c1ccc(NC(=O)CSc2ccc(-c3ccco3)nn2)cc1,-2,
O=C(CSc1nnc(-c2cnccn2)n1-c1ccccc1)c1ccc(F)cc1,-2,
O=C(O)CCC(=O)CCC(=O)c1ccccc1,7,
Brc1ccc2nc(C3CCCCC3)c(CC3CCCCC3)n2c1,11*,TbREL1 confirm=9
C[C@@H](O[Si](c1ccccc1)(c1ccccc1)C(C)(C)C)[C@@H]1NC(=O)[C@@H]2C[C@]3(Br)c4ccccc4N(S(=O)(=O)c4ccccc4)[C@@H]3N2C1=O,0,
SMILES,TbREL1 primary,others
c1ccc(OC2CCN(c3ncnc4sccc34)CC2)cc1,-2,
O=C(NC1CCCCN(Cc2ccc(Cl)cc2)C1=O)c1ccccc1 (stereo not drawn),4,
O=C(CSc1nnc(COc2ccc(Cl)cc2)n1Cc1ccco1)Nc1cccc2ccccc12,-2,
O=S(=O)(c1cccs1)N1CCN(c2ccc(F)cc2)CC1,0,
FC(F)(F)c1ccccc1Cn1ccc2ccc(-c3ccc4ccn(Cc5ccccc5C(F)(F)F)c4c3)cc21,1,
c1ccc(-c2ccc(CNc3nc(-c4ccccn4)nnc3-c3ccccc3)cc2)cc1,4,
CCOC(=O)c1csc(NC(=O)C2CCCN(S(=O)(=O)c3cc(OC)ccc3OC)C2)n1 (stereo not drawn),-1,
O=C(NCCc1c[nH]c2ccccc12)OCc1cn(Cc2c(F)cccc2F)nn1,-3,
CCCCOc1ccc(C(=O)n2ccc3ccc(-c4ccc5ccn(Cc6ccccc6)c5c4)cc32)cc1,0,
CC(C)(C)Cc1c(C2CCCCC2)nc2ccc(Cl)cn12,5,
